Our source for the z-score and composite z-score values is PubChem BioAssay.

Test [1] can be described thus: adipocyte viability effects, profiling panel, cell-based, 3T3-L1 adipocytes, calcein-AM fluorescence, 48 h, basal (AID 1163). To be noted: 3T3-L1 adipocytes viability, higher = more signal.
Test [2] is described as follows: HepG2 cell viability effects, profiling panel, calcein-AM fluorescence, 48 h, basal (AID 1164). To be noted: higher = more signal.
The nature of test [3]: MM1S cell viability effects, profiling panel, calcein-AM fluorescence, 48 h, basal (AID 1165).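 Also: viability of MM1S multiple myeloma cells under basal unstimulated conditions.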 To be noted: higher = more signal.
Test [4] is described as follows: basal RPMI8226 viability, no added stimulus, profiling panel, cell-based, calcein-AM fluorescence, 48 h, PK04 Diversity Set (AID 1166).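 Also: cells grown under basal conditions without added stimulus.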 To be noted: RPMI8226 myeloma viability, higher = more signal.
Test [5] in a line: basal HepG2 mitochondrial membrane potential changes, profiling panel, cell-based, JC-1 fluorescence, 24 h, 100 nL compound (AID 1167). The following applies: higher = more signal.
Test [6] in a line: basal 3T3-L1 adipocyte mitochondrial potential changes, profiling panel, cell-based, JC-1 fluorescence, 3T3-L1 adipocytes, 24 h, 100 nL compound (AID 1168). The following applies: JC-1 mitochondrial fluorescence, higher = more signal, called active from +8 up or from −8 down.
Test [7] in a line: basal RPMI8226 mitochondrial membrane potential changes, profiling panel, cell-based, JC-1 fluorescence, 24 h, 100 nL compound (AID 1169). The following applies: RPMI8226 myeloma, JC-1 mitochondrial potential fluorescence, higher = more signal.
The nature of test [8]: basal MM1S mitochondrial membrane potential changes, profiling panel, cell-based, JC-1 fluorescence, 24 h, 100 nL compound (AID 1170). The following applies: higher = more signal.
Test [9] is described as follows: A549 lung cancer cell viability effects, profiling panel, resazurin fluorescence, 24 h, PK04 Diversity Set (AID 1171). The following applies: higher = more signal, called active from +8 up or from −8 down. In general terms: The colour change of resazurin is a common sign of viable cells or microbes.
Test [10] is described as follows: HepG2 liver cancer cell viability effects, profiling panel, resazurin fluorescence, 24 h, PK04 Diversity Set (AID 1172). The following applies: higher = more signal.
Test [11] in a line: basal S. cerevisiae growth modulation, no modifier, primary screen, OD600, strain BY4716, 24 h, basal condition (AID 1173). To be noted: OD600, 24 h, higher = more signal, called active from +8 up or from −8 down.
Test [12] is described as follows: MM1S myeloma cell viability, profiling panel, resazurin fluorescence, basal, 24 h, PK04 Diversity Set (AID 1174).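 Also: MM1S multiple myeloma cell line.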 The following applies: higher = more signal, called active from +8 up or from −8 down.
Test [13] deals with Dihydroorotate dehydrogenase (quinone), mitochondrial (Plasmodium falciparum (isolate 3D7)) (UniProt Q08210). As to the kind of experiment: PfDHODH enzyme inhibitors, primary screen, biochemical, C-terminal His tag, absorbance 600 nm (AID 1175).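 Also: recombinant parasite enzyme with a five histidine tag at its C terminus.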 To be noted: DCIP absorbance 600 nm, higher = more signal, called active from +8 up or from −8 down.
Dihydroorotate dehydrogenase (quinone), mitochondrial (Plasmodium falciparum (isolate 3D7)), sequence (Q08210 whole entry, looked up): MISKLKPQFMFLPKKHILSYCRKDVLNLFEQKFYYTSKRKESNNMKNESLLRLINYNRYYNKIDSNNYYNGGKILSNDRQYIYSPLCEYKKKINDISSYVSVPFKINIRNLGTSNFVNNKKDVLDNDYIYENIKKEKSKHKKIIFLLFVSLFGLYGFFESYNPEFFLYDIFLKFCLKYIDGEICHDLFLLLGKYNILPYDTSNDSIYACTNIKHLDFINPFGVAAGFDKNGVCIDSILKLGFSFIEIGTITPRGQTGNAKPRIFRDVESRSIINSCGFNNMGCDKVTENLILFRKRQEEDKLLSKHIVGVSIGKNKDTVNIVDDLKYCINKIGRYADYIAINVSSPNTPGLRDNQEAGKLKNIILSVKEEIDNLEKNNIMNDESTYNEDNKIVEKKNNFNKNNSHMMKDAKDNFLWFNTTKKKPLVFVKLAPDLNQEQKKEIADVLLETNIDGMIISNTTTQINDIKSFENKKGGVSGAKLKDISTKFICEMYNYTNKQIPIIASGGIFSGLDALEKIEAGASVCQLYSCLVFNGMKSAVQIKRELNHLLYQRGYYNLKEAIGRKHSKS
Test [14] in a line: S. cerevisiae RM11-1a growth modifiers, primary screen, strain RM11-1a, OD600, basal, 24 h (AID 1177).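 Also: cultures grown under basal conditions with no added stressor.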 To be noted: OD600, 24 h, higher = more signal, called active from +8 up or from −8 down.
Test [15] can be described thus: E. coli acrAB mutant growth effects, primary screen, E. coli filamentation inducers, strain DRC39, OD650, 24 h (AID 1178).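 Also: growth measured as culture turbidity by optical density at 650 nm.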 To be noted: higher = more signal, called active from +8 up or from −8 down.
Test [16] in a line: E. coli acrAB mutant growth effects, primary screen, E. coli filamentation inducers, strain DRC39, OD650, 48 h (AID 1179).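 Also: screen aims at cell division blockers that make cells filament.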 The following applies: E. coli DRC39 delta-acrAB growth, higher = more signal, called active from +8 up or from −8 down.
The nature of test [17]: RPMI8226 myeloma cell viability, profiling panel, resazurin fluorescence, basal, 24 h, PK04 Diversity Set (AID 1180).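 Also: RPMI8826 multiple myeloma cell line at 5000 cells per well.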 To be noted: higher = more signal.
The target in test [18] is E3 ubiquitin-protein ligase XIAP (Homo sapiens) (UniProt P98170). As to the kind of experiment: XIAP binders, primary screen, biophysical, small-molecule microarray, fluorescence 635 nm (AID 1181).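 Also: score merges 667 nm emission and signal to noise over triplicate slides.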 The following applies: small-molecule microarray binding, higher = more signal.
E3 ubiquitin-protein ligase XIAP (Homo sapiens), sequence (P98170 whole entry, looked up): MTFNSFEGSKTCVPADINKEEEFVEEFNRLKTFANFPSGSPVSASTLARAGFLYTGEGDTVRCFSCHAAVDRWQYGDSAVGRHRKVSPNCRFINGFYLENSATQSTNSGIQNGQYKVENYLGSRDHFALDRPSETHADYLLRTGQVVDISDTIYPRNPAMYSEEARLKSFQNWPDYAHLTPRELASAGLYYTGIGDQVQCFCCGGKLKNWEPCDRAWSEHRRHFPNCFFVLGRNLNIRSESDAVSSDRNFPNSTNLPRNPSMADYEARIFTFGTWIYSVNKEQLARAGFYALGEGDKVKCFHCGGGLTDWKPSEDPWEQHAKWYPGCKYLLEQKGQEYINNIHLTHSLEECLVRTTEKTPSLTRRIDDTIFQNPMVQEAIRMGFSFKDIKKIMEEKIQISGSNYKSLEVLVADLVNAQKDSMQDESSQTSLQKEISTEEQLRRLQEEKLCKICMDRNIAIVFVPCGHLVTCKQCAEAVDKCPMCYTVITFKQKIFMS
In test [19] the test system is XIP peptide (Xip251-270) binding. As to the kind of experiment: small-molecule binders of XIP peptide, primary screen, biochemical, small-molecule microarray, fluorescence 635/667 nm, 0.1 µg/mL protein (AID 1182). The following applies: fluorescent protein binding, 635 nm, higher = more signal, called active from +8 up or from −8 down.
The test system of another test is XIP peptide (Xip251-270). Put plainly: small-molecule binders of XIP peptide, primary screen, biochemical, small-molecule microarray, fluorescence 635/667 nm, 0.5 µg/mL protein (AID 1183). The following applies: small-molecule microarray binding, fluorescence 635 nm; higher = more signal.

Activity calls are given as the source filed them.

In the case of `C=C(/C(=C/C[C@H](OC(C)=O)c1cccc(OCCO)c1)c1cc(C(=O)OC)ccc1OC)C(C)C`, the z-score in [1] is 0.911; in [2] it was 0.454; in [3], -0.181; in test [4] it was 0.587; in test [5], 1.66; in test [6], 1.91 (inactive). In addition, the z-score in test [7] was 0.00485; in test [8], 0.343; in test [9], 3.57 (inactive); in test [10] it was 1.97; in test [11], -1.63 (inactive); in test [12] it was 1.92 (inactive). Also, the z-score in [14] was -1.29 (inactive); in test [15], 2.48 (inactive); in [16], 1.67 (inactive); in test [17] it was 1.87. For the same molecule, the composite z-score in test [13] was -0.569 (inactive); in test [18], 0.0479; in test [19] it was -0.139 (inactive); in the test on XIP peptide (Xip251-270) it was -0.595.
`COCCOC(=O)N1C(=O)[C@@]2(c3cc(C#CCCO)ccc31)[C@H](c1ccccc1OCCO)N1[C@H](c3ccccc3)[C@H](c3ccccc3)OC(=O)[C@H]1[C@@H]2C(=O)NC[C@H](O)c1ccccc1`: the z-score in test [1] was 0.915; in test [2] it was -0.527; in test [3], -0.377; in test [4] it was -1.11; in test [5] it was 0.278; in test [6], 1.96 (inactive). In addition, the z-score was -0.73 in [7]; -1.3 in [8]; 1.56 (inactive) in [9]; 1.43 in test [10]; -0.769 (inactive) in test [11]; 0.716 (inactive) in [12]. The z-score is -0.404 (inactive) in test [14], 2.24 (inactive) in [15], 2.23 (inactive) in test [16] and 0.433 in test [17]. Moreover, the composite z-score is -0.375 (inactive) in test [13], -0.0446 in test [18], 0.533 (inactive) in test [19] and 0.705 with XIP peptide (Xip251-270).
Take `[N-]=[N+]=NCc1ccccc1C[C@@]1(C(=O)NCc2ccccc2)N=C(c2ccc(OCCCO)cc2)O[C@@H]1c1ccccc1`: the z-score was 0.904 in test [1]; -1.34 in [2]; -2.85 in test [3]; -3.02 in test [4]; 0.634 in test [5]; 0.187 (inactive) in [6]. Further, the z-score in test [7] is -0.876; in [8], -0.758; in test [9], 0.507 (inactive); in [10], 1.72; in test [11] it was 1.47 (inactive); in test [12], -0.544 (inactive). The z-score was 0.971 (inactive) in [14], 1.61 (inactive) in [15], 0.407 (inactive) in test [16] and -0.732 in [17]. In addition, the composite z-score in test [13] is -0.112 (inactive); in test [18], -0.0172; in test [19], 0.746 (inactive); with XIP peptide (Xip251-270), -0.409.
With `CC(C)C[C@@H]1NC(=O)[C@@]23C(=O)N[C@@H](Cc4ccccc4)C2[C@H](C)[C@@]2(C)O[C@H]2C3/C=C/CC/C=C/CNC(=O)[C@@H](C)NC1=O` (stereo not given in full), the z-score in test [1] was 1.98; in test [2], -0.309; in test [3], 0.827; in [4] it was -0.386; in test [5], 1.82; in [6], 0.918 (inactive). Besides, the z-score in [7] is -0.205; in test [8], 2.11; in [9], -0.613 (inactive); in [10], -0.589; in [11], -1.92 (inactive); in test [12] it was 0.603 (inactive). For the same molecule, the z-score was -0.209 (inactive) in test [14], 2.5 (inactive) in test [15], 1.34 (inactive) in test [16] and 0.866 in [17]. Further, the composite z-score is 0.596 (inactive) in [13], -0.227 in [18], -0.804 (inactive) in [19] and -0.0387 in the test with XIP peptide (Xip251-270).
Consider `CC(C)(C)OC(=O)CC[C@@]1(C(=O)NCc2ccccc2)N=C(c2ccc(OCCCO)cc2)O[C@@H]1c1ccccc1CN=[N+]=[N-]`, for which the z-score in test [1] was 2.98; in test [2], -0.399; in test [3], 0.507; in test [4], -1.04; in [5] it was 2.13; in test [6], 0.179 (inactive). The z-score in test [7] was -1.12; in test [8] it was 0.236; in test [9] it was 0.392 (inactive); in test [10], -0.169; in test [11], -0.986 (inactive); in test [12] it was 0.725 (inactive). Moreover, the z-score is -0.496 (inactive) in test [14], 2.1 (inactive) in [15], 0.824 (inactive) in test [16] and 0.394 in test [17]. Further, the composite z-score in test [13] is -0.182 (inactive); in [18], -0.227; in test [19] it was 1.42 (inactive); with XIP peptide (Xip251-270), 0.733.
Turning to `C=CCNC(=O)[C@H]1[C@@H]2C(=O)O[C@@H](c3ccccc3)[C@@H](c3ccccc3)N2[C@@H](c2ccccc2OCCO)[C@]12C(=O)N(C(=O)OCCOC)c1ccc(C#CCCO)cc12`, the z-score in test [1] is 0.674; in test [2] it was -0.123; in [3], -2.04; in test [4], -1.42; in test [5], 0.534; in test [6], 0.825 (inactive). For the same molecule, the z-score is -0.847 in test [7]; -0.665 in test [8]; 0.659 (inactive) in test [9]; -0.156 in [10]; 0.799 (inactive) in test [11]; 0.287 (inactive) in test [12]. The z-score is 1.57 (inactive) in test [14], 0.488 (inactive) in test [15], 0.985 (inactive) in test [16] and -0.0311 in [17]. The composite z-score was -0.409 (inactive) in test [13], 0.355 in test [18], 0.58 (inactive) in test [19] and 0.507 in the test on XIP peptide (Xip251-270).
Consider `COc1ccc([Si](C)(C)[C@H]2[C@H](CC(=O)N(CCO)Cc3ccccc3)O[C@@]3(C(=O)N(Cc4ccc(N5CCC5=O)cc4)c4ccccc43)[C@@H]2C)cc1`, for which the z-score in [1] was 0.816; in test [2], -0.861; in test [3], -1.22; in test [4], -3.56; in test [5], 0.197; in test [6], 1.44 (inactive). Further, the z-score is -0.995 in test [7]; 0.233 in [8]; -1.1 (inactive) in test [9]; 0.0408 in [10]; -0.344 (inactive) in test [11]; -1.3 (inactive) in test [12]. Further, the z-score in test [14] was 1.73 (inactive); in test [15], 1.61 (inactive); in test [16], 1.46 (inactive); in test [17], -1.97. Moreover, the composite z-score in test [13] is -0.983 (inactive); in test [18], -0.0948; in test [19], 2.44 (inactive); in the test with XIP peptide (Xip251-270) it was 0.365.
With `C=C[C@H](OC)[C@@H](OC(=O)Nc1ccc(OC)cc1)c1ccc(OC)c(O)c1`, the z-score in test [1] is 0.922; in [2], -0.737; in test [3], 0.478; in test [4] it was 0.294; in [5], -0.638; in [6], 1.02 (inactive). The z-score is 0.756 in test [7]; 0.206 in test [8]; 0.304 (inactive) in test [9]; 0.895 in test [10]; -1.01 (inactive) in test [11]; 1.12 (inactive) in test [12]. Besides, the z-score in test [14] is 0.0923 (inactive); in test [15] it was 1.89 (inactive); in [16] it was 1.29 (inactive); in [17] it was 1.15. Further, the composite z-score in test [13] was 0.465 (inactive); in test [18], 0.0073; in test [19], 1.11 (inactive); with XIP peptide (Xip251-270) it was -1.18.
